Compounds with a hit are over-represented: about 0.89% of the library has one in this group of screens.
AGP1-GFP MLPCN: modulators of TOR pathway AGP1-GFP in S. cerevisiae; AID 2066; S. cerevisiae AGP1-GFP multiplex flow cytometry, 3 h; GFP as percent of DMSO wells; hit rate 0.02% among 320,000; GFP response vs DMSO, % at 10 µM;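 active = GFP response relative to DMSO above a set limit, near screen average plus 3 SD, cut at about 150% in these data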;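 note: median GFP channel fluorescence of the gated AGP1 strain per well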
RPL19A TOR yeast: alters RPL19A-GFP fluorescence in TOR pathway yeast screen; AID 2025; hit rate 0.3% among 330,000; percent response vs DMSO, % at 10 µM; S. cerevisiae RPL19A-GFP strain, flow cytometry, 3 h; active compounds read low;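 active = percent response vs DMSO below 50%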;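 note: median channel GFP fluorescence of the barcoded RPL19A-GFP strain; ratio of sample median GFP to plate DMSO average so 100% = DMSO; lower means less RPL19A-GFP as with rapamycin TOR inhibition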
MEP2-GFP yeast: modulators of TOR pathway MEP2-GFP in S. cerevisiae; GFP response vs DMSO, % at 10 µM; S. cerevisiae MEP2-GFP strain, flow cytometry GFP, 3 h; 100% = DMSO control level; hit rate 0.51% among 330,000;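 active = GFP response versus DMSO above a set limit, roughly screen mean plus 3 SD, cut at about 180% in these data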;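 note: median GFP fluorescence of the barcode-gated MEP2-GFP cells per well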
CIT2 TOR yeast: modulators of TOR pathway CIT2-GFP in S. cerevisiae. S. cerevisiae CIT2-GFP strain, flow cytometry, 3 h; 100 means same as DMSO wells. GFP response vs DMSO, % at 10 µM. hit rate 0.065% among 320,000;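 active = GFP response relative to DMSO above a set limit, near the screen mean plus 3 SD, cut at about 150% in these data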;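 note: ratio of well median GFP fluorescence to mean of DMSO wells on the plate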
LAP4-GFP MLPCN: yeast TOR pathway LAP4-GFP modulation | S. cerevisiae LAP4-GFP multiplex, flow cytometry GFP, 3 h; median GFP as percent of DMSO wells | GFP response vs DMSO, % at 10 µM | hit rate 0.34% among 320,000 | AID 2023;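 active = GFP response vs DMSO above a set limit, about the screen mean plus 3 SD, cut at about 150% in these data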
LAP4-GFP pick2: yeast LAP4-GFP modulation, second cherry pick; shares compounds with LAP4-GFP MLPCN; S. cerevisiae LAP4-GFP strain, flow cytometry GFP, 3 h; GFP response vs DMSO, % at 10 µM; hit rate 20% among 590; AID 2621;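 active = GFP signal as percent of the solvent control above about 150%, meaning raised reporter expression, limit read from the data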;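 note: ratio of well median GFP fluorescence to plate DMSO mean so 100% = DMSO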
MEP2 cherry2: yeast MEP2-GFP modulation, second cherry pick. hit rate 10% among 590. S. cerevisiae MEP2-GFP strain, flow cytometry GFP, 3 h. AID 2622. GFP response vs DMSO, % at 10 µM. shares compounds with LAP4-GFP MLPCN;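 active = GFP signal above 150% of the solvent control wells, that is a rise of more than half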;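 note: median channel GFP fluorescence of all gated yeast cells per well; ratio of median GFP to plate DMSO average so 100% = DMSO level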
RPL19A GFP CP2: second confirmation of modulators of TOR reporter RPL19A-GFP in yeast; hit rate 3% among 590; shares compounds with LAP4-GFP MLPCN; S. cerevisiae RPL19A-GFP strain, flow cytometry GFP, 3 h; active compounds read low; 100% means same as DMSO wells; GFP response vs DMSO, % at 10 µM;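 active = under 65% GFP response relative to DMSO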;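 note: median GFP channel fluorescence per well over the all cells gate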
CIT2-GFP pick2: yeast CIT2-GFP TOR reporter modulation, second cherry pick | hit rate 8% among 590 | shares compounds with LAP4-GFP MLPCN | AID 2624 | S. cerevisiae CIT2-GFP strain, flow cytometry GFP, 3 h; DMSO control wells read 100% | GFP response vs DMSO, % at 10 µM;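 active = GFP response vs DMSO above about 150%, limit read from the data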;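 note: median green fluorescence per well over all gated yeast cells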
AGP1 GFP CP2: second confirmation of modulators of TOR reporter AGP1-GFP in yeast | AID 2643 | percent response vs DMSO, % at 10 µM | shares compounds with LAP4-GFP MLPCN | 590 tested, under 10 active | S. cerevisiae AGP1-GFP strain, flow cytometry GFP, 3 h;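 active = over 150 percent of DMSO response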;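 note: median GFP channel fluorescence over all cells without mother daughter split; sample median GFP divided by mean DMSO control so 100% equals DMSO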
Yeast autofluor: counter-screen for compound autofluorescence in yeast s288c cells | S. cerevisiae s288c, 520 nm autofluorescence, flow cytometry, 3 h; active compounds read high; zero means same as solvent-only cells | shares compounds with LAP4-GFP MLPCN | AID 2757 | 610 tested, under 10 active | fluorescence change (kMESF span) at 33 µM;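 active = fluorescence span over the dose series, or activity score, above about 33, limit read from the data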
* hit, by the source's call; · = no result shown; [ ] = another dose, or the depositor's remark.

SMILES	AGP1-GFP MLPCN	RPL19A TOR yeast	MEP2-GFP yeast	CIT2 TOR yeast	LAP4-GFP MLPCN	LAP4-GFP pick2	MEP2 cherry2	RPL19A GFP CP2	CIT2-GFP pick2	AGP1 GFP CP2	others
CCN(Cc1ccccc1)C(=O)C(=O)c1cn(CC(=O)N2CCCC2)c2ccccc12	111.6	101.6	104.7	178.0*	101.7	98.1	101.5	100.0	106.3	102.2
COc1ccc(/C=C2/NC(=O)CNC2=O)cc1	106.3	104.8	103.2	104.0	92.0	·	·	·	·	·
CN(c1ccccc1)c1ccc(/C=C/[N+](=O)[O-])cc1	87.5	86.9	94.9	91.5	153.8*	128.3	99.6	97.2	115.4	95.4
CCCNc1nc(C)cc(-c2cc(C(=O)NC3CCCC3)on2)n1	84.8	95.5	91.7	103.0	155.7*	105.8	101.5	97.9	90.5	95.7
CN(Cc1cnn(Cc2ccccc2)c1)C(=O)CN=C1NS(=O)(=O)c2ccccc21	109.4	101.8	98.0	100.8	101.8	·	·	·	·	·
CC(=O)[C@]1(O)Cc2c(O)c3c(c(O)c2[C@@H](O[C@H]2C[C@H](N)[C@H](O)[C@H](C)O2)C1)C(=O)c1ccccc1C3=O	88.8	107.1	119.2	90.7	152.4*	151.0*	153.1*	110.7	140.2	108.5	Yeast autofluor=2.7
Cc1ccc(C2=NN(S(C)(=O)=O)C(c3cccs3)C2)cc1 (configuration not stated)	112.1	105.4	105.1	95.4	111.2	·	·	·	·	·
CCOc1ccccc1/C=c1\sc2ncnn2c1=O	65.8	97.4	86.7	67.6	274.8*	226.4*	111.8	108.3	109.9	89.0	Yeast autofluor=0.91
Cc1cc(NC(=O)CSc2nc(C)c(C)c(=O)[nH]2)no1	99.8	95.6	98.8	96.4	96.4	·	·	·	·	·
CC1CCCC(NC(=O)c2cccc(S(=O)(=O)N3CCN(c4ccccc4)CC3)c2)C1C (configuration not stated)	95.8	101.4	102.9	88.4	98.7	·	·	·	·	·
COc1ccc(NC2=C(Cl)C(=O)N(c3ccccc3)C2=O)c(OC)c1	93.8	96.4	103.4	97.0	87.8	·	·	·	·	·
CSc1nc(C)cc(-c2cc(C(=O)Nc3ccccc3)on2)n1	87.3	96.1	88.8	92.6	113.1	105.8	114.8	101.9	99.5	96.9
CCc1ccccc1NC(=S)N(CCOC)C(C)c1ccco1 (configuration not stated)	104.2	94.8	93.7	100.3	96.3	·	·	·	·	·
C#CCOCCOCCOCCNc1nc(N2CCN(C(=O)CCCCCCCCCCNC(=O)[C@@H](CCSC)n3cc(CCO)nn3)CC2)nc(N2CCN(C(=O)CCCCCCCCCCNC(=O)[C@H](CO)n3cc(CCCCCN)nn3)CC2)n1	100.6	95.3	101.7	92.2	96.7	·	·	·	·	·
COc1cc(/C=C2\CC/C(=C\c3cc(OC)c(O)c(OC)c3)C2=O)cc(OC)c1O	104.9	97.5	184.5*	125.9	138.3	146.2	141.4	111.2	165.1*	111.3	Yeast autofluor=2.73
O=C(CC(=O)c1ccccc1)Nc1ccccc1	89.4	89.3	94.6	82.1	91.6	105.8	101.5	101.3	100.7	98.4
CC(C)(C)c1nnc(N/N=C/c2cc(Br)ccc2O)n(N)c1=O	98.8	87.6	102.9	94.8	185.3*	215.4*	139.7	98.2	114.0	105.3	Yeast autofluor=1.3

Assay outcomes from PubChem.
